The source of these data is PubChem BioAssay (EPA / NIEHS).

Inconclusive results are not listed. The source made the active and inactive calls. The calls were made as follows, unless noted: active = hit-call score of the fitted dose curve at least 0.9, where 1 is the maximum; inactive = score below 0.9.

Assay [1] in a line: APR_HepG2_CellCycleArrest_24hr: Apredica 24-hour HepG2 Assay for Cell Cycle Arrest (AID 2282905).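 Also: cell cycle arrest scored as ratio of 2N to 4N nuclear DNA content.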 The following applies: imaging, actives raise or lower the signal. The procedure, abridged:
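Cell cycle arrest is scored from nuclear DNA content measured by high-content imaging of Hoechst 33342-stained HepG2 cells following 24-hour treatment at ten concentrations up to 200 uM, with DMSO as baseline.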

A short description of assay [2]: APR_HepG2_NuclearSize_24hr: Apredica 24-hour HepG2 Assay for Nuclear Size (AID 2282907). The following applies: high-content imaging, actives raise or lower the signal. In short, it runs like this: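 Compounds in DMSO (final 0.5%) were added to human HepG2 hepatoma cells at ten concentrations up to 200 uM for 24 hr. Fixed nuclei were stained with Hoechst 33342, and nuclear diameter was quantified from automated images.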

Assay [3] in a line: APR_HepG2_MicrotubuleCSK_24hr: Apredica 24-hour HepG2 Assay for Microtubule CSK Stabilty (AID 2282909). The following applies: HepG2 microtubule cytoskeleton imaging, actives raise or lower the signal. The procedure, abridged:
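Steps: dose HepG2 for 24 h (0.39–200 uM, 0.5% DMSO); fix 30 min in 3.7% formaldehyde at room temperature; permeabilize; stain alpha-tubulin 60 min; image microtubule cytoskeleton at 20x. Signal change fitted in both directions relative to DMSO.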

Assay [4] can be described thus: APR_HepG2_MitoticArrest_24hr: Apredica 24-hour HepG2 Assay for Mitotic Arrest (AID 2282910). The following applies: high-content imaging, actives raise or lower the signal. In short, it runs like this:
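HepG2 cells, 24 h exposure at 0.39-200 uM (10 concentrations, duplicate, 0.5% DMSO). Fixed, stained for phospho-histone H3 with Hoechst; imaged by high-content microscopy, bidirectional fit versus DMSO.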

Assay [5] in a line: APR_HepG2_MitoMembPot_24hr: Apredica 24-hour HepG2 Assay for Mitochondrial Membrane Potential (AID 2282911). The following applies: imaging, actives raise or lower the signal. In short, it runs like this:
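HepG2, 24 hr dosing, 10 concentrations 0.39–200 uM, 0.5% DMSO final. Live-cell MitoTracker Red CMXRos 250 nM 30 min, then 3.7% formaldehyde fix. HCS fluorescence imaging, 20x; bidirectional fit vs DMSO baseline.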

The nature of assay [6]: APR_HepG2_CellCycleArrest_72hr: Apredica 72-hour HepG2 Assay for Cell Cycle Arrest (AID 2282914). The following applies: high-content imaging, actives raise or lower the signal. In short, it runs like this:
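HepG2, 72 hr exposure, 10-point 0.39–200 uM, duplicate, 0.5% DMSO final. Fix 3.7% formaldehyde 30 min RT, Triton X-100 0.5%, Hoechst 33342 2 ug/mL. ArrayScan 20x, six fields/well; DNA content per nucleus; bidirectional fit vs DMSO.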

Assay [7] in a line: APR_HepG2_CellLoss_72hr: Apredica 72-hour HepG2 Assay for Cell Loss (AID 2282915). The following applies: high-content imaging. The procedure, abridged: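 HepG2 cells exposed 72 h to compound at 0.39–200 uM (10 concentrations, duplicate) in 0.5% DMSO. Fixed with 3.7% formaldehyde and Hoechst 33342-stained. Imaged at 20x; nuclear count gives cell number, fitted bidirectionally versus DMSO.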

A short description of assay [8]: APR_HepG2_P-H2AX_72hr: Apredica 72-hour HepG2 Assay for H2AX Phosphorylation (AID 2282916).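 Also: phospho-histone H2A.x immunostain intensity per cell marking DNA damage.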 The following applies: imaging, actives raise or lower the signal. In short, it runs like this:
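Following 72 hr treatment with 0.39–200 uM compound, HepG2 cells were formaldehyde-fixed, permeabilized and stained for phospho-H2A.x; signal was measured by high-content imaging and fitted bidirectionally against DMSO controls.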

A short description of assay [9]: APR_HepG2_MitoticArrest_72hr: Apredica 72-hour HepG2 Assay for Mitotic Arrest (AID 2282918). The following applies: high-content imaging, actives raise or lower the signal. In short, it runs like this: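 HepG2, 72 hr exposure, 0.39–200 uM in duplicate, 0.5% v/v DMSO final. Formaldehyde-fixed, Triton-permeabilized, anti-phospho-histone H3/FITC plus Hoechst. ArrayScan imaging at 20x; curves fit bidirectionally against DMSO baseline.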

Assay [10] can be described thus: ACEA_ER_80hr: ACEA Biosciences xCELLigence Real-Time Cell Analysis on Estrogen Receptor Agonism for Proliferation (AID 2282667; active = hit-call score of the fitted dose curve at least 0.9, where 1 is the maximum). The following applies: T47D proliferation, impedance (xCELLigence), 80 h. The procedure, abridged: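 Impedance readout (RT-CES) of T47D proliferation at 80 h post-dose; gain of signal vs DMSO baseline. Compounds: 8 conc, 1:4 serial, top 100 uM final, ≤0.5% DMSO; biological duplicate.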

With `ClCC(Cl)CCl`, the outcome in assay [1], in assay [2], in [3], in assay [4], in assay [5] and in [6] was inactive. Moreover, the call in assay [7], in assay [8] and in [9] was inactive.

For `CC(C)(C)c1cc(O)ccc1O`, the result in [1], in assay [2], in [3], in assay [4], in assay [6] and in assay [8] was inactive. Further, the result in assay [9] was inactive. Further, the AC50 in assay [5] is 114 µM (active); in assay [7], 144 µM (active).

With `CC(C)(c1ccccc1)c1ccc(O)c(C(C)(C)c2ccccc2)c1`, the molecule was classed as inactive in assay [1], in assay [3], in [4], in assay [6] and in assay [8]. Moreover, the concentration at half-maximal activity (AC50) is 22 µM (active) in assay [2], 29.4 µM (active) in assay [5], 31.2 µM (active) in assay [7] and 29.8 µM (active) in [9].

For `NC(=O)O`, the half-maximal activity concentration (AC50) was 10.7 µM (active) in assay [1]; 9.65 µM (active) in assay [2]; 12.2 µM (active) in assay [3]; 5.54 µM (active) in assay [4]; 0.205 µM (active) in assay [5]; 12.2 µM (active) in assay [6]. The values for the AC50 in [7], in assay [8] and in assay [9] were 3.92 µM (active), 4.73 µM (active) and 4.17 µM (active), respectively.

With `CCC(C)(C)c1ccc(O)c(C(C)(C)CC)c1`, the concentration at half-maximal activity (AC50) in assay [1] was 28.1 µM (active); in assay [2] it was 39.1 µM (active); in assay [4], 32.3 µM (active); in assay [5], 29.7 µM (active); in [6] it was 13.9 µM (active); in assay [7], 37.4 µM (active). Also, the AC50 in [9] is 59.4 µM (active). In addition, the call in assay [3] and in assay [8] was inactive.

For `C[C@]12CCC(=O)C[C@@H]1CC[C@@H]1[C@@H]2CC[C@]2(C)[C@@H](O)CC[C@@H]12`, the result in [1], in assay [2], in assay [3], in assay [4], in [5] and in assay [6] was inactive. Moreover, the outcome in assay [9] was inactive. Moreover, the concentration at half-maximal activity (AC50) in assay [7] was 64.5 µM (active); in assay [8], 91.2 µM (active).

For `C=CC(=O)N(C)C`, the call in assay [10] was inactive.

As to `C=C(C)C#N`, the outcome in assay [10] was inactive.

As to `CC(C)(OO)c1ccccc1`, the concentration at half-maximal activity (AC50) was 78.4 µM (active) in assay [1]; 65.1 µM (active) in [2]; 75.3 µM (active) in assay [3]; 71.4 µM (active) in [4]; 96.2 µM (active) in assay [5]; 88.8 µM (active) in assay [6]. Also, the AC50 in [7] was 59.9 µM (active); in assay [8], 56.7 µM (active); in [9], 59.4 µM (active).

`Oc1cccc2cccnc12`: the AC50 in assay [1] is 15.4 µM (active); in assay [6] it was 1.59 µM (active); in assay [7], 2.66 µM (active); in assay [8] it was 16.9 µM (active); in assay [9] it was 5.23 µM (active). Further, the result in assay [2], in assay [3], in [4] and in assay [5] was inactive.

Take `ClC1(Cl)C2(Cl)C3(Cl)C4(Cl)C(Cl)(Cl)C5(Cl)C3(Cl)C1(Cl)C5(Cl)C24Cl` (stereo not drawn): the molecule was called inactive in assay [1], in [2], in assay [3], in assay [4], in assay [5] and in assay [6]. The molecule was called inactive in assay [7], in [8] and in assay [9].

For the molecule `CCCCCCCCCl`, the molecule was called inactive in [10].

With `C=C(C)C(=O)[O][Sn]([CH2]CCC)([CH2]CCC)[CH2]CCC`, the result in assay [1], in assay [2], in assay [3] and in assay [5] was inactive. Moreover, the AC50 in [4] was 0.248 µM (active); in [6], 0.188 µM (active); in assay [7], 0.228 µM (active); in assay [8], 0.0519 µM (active); in [9], 0.0391 µM (active).

In general, AC50 refers to the midpoint of the concentration-response curve, whichever way the signal moves.
